# Source: PMC5540273 (PLoS ONE, 2017)
# Key:
# Details in all cases: concentration: 1 μM, replicates: in singlicate; n = 1
# PFTAIRE2 = tested on: PFTAIRE2
# PFTK1 = tested on: T1, PFTK1
# T1 construct: gene CDK14
# PHKG1 = tested on: PHKG1
# PHKG2 = tested on: PHKG2
# PIK3C2B = tested on: PIK3C2B
# PIK3C2G = tested on: PIK3C2G
# PIK3CA = tested on: PIK3CA
# PIK3CB = tested on: PIK3CB
# PIK3CD = tested on: PIK3CD
# PIK3CG = tested on: PIK3CG
# 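Also: KINOMEscan kinase panel screen.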
Structure (SMILES),%Inh (PFTAIRE2),%Inh (PFTK1),%Inh (PHKG1),%Inh (PHKG2),%Inh (PIK3C2B),%Inh (PIK3C2G),%Inh (PIK3CA),%Inh (PIK3CB),%Inh (PIK3CD),%Inh (PIK3CG)
COc1cccc(C2=C(Nc3cc(Cl)c(O)c(Cl)c3)C(=O)NC2=O)c1 [SB-390767],8%,0%,0%,0%,0%,0%,0%,0%,0%,0%
Cc1ccccc1-c1cc(-c2c[nH]nc2-c2ccccn2)ccn1 [GW680061],0%,0%,0%,0%,0%,0%,0%,0%,4%,0%
O=c1cc(N2CCOCC2)nc2n(Cc3ccccc3F)ccn12 [GSK2297428],0%,23%,0%,0%,2%,0%,6%,94.5%,32%,24%
Cc1c(Cn2c(C)c(C)n3c(=O)cc(N4CCOCC4)nc23)cccc1C(F)(F)F [GSK2328680],8%,10%,0%,0%,4%,0%,20%,99.1%,80%,4%
CNc1cc(-c2ccc3c(N)n[nH]c3c2)nc(N)n1 [GSK2224810],0%,18%,0%,18%,0%,0%,0%,9%,1%,5%
c1ccc(-c2ccnc3[nH]ccc23)cc1 [SB-693578],9%,9%,0%,0%,0%,0%,0%,0%,0%,0%
Nc1cccc(-c2ccc3c(N)n[nH]c3c2)n1 [GSK2192730],20%,0%,0%,6%,5%,0%,18%,0%,0%,15%
COc1ccc(Nc2nccc(-c3ccc(NC(=O)c4cc5cc(F)ccc5[nH]4)cc3)n2)cc1 [GSK1229496],0%,13%,0%,0%,0%,0%,0%,0%,0%,2%
Fc1ccc(-c2nc[nH]c2-c2ccncc2)cc1 [SB-217360],12%,0%,0%,3%,0%,0%,12%,0%,0%,0%
Cc1ccccc1Cn1ccn2c(=O)cc(N3CCOCC3)nc12 [GSK2269905],0%,12%,0%,0%,0%,0%,0%,99.9%,57%,0%
CNCc1ccc2nc(NC(=O)c3ccc(C(C)(C)C)cc3)cn2c1,6%,0%,5%,0%,91.5%,0%,89%,16%,22%,40%
COc1ccc(Nc2nccc(NCCNC(=O)Nc3cc(C)ccc3C)n2)cc1 [GSK1379899],9%,32%,0%,0%,90%,0%,86%,0%,0%,68%
Cc1ccc(NC(=O)Nc2ccc(Cl)c(C(F)(F)F)c2)cc1-c1ccc(C(=O)Nc2ccncc2)cc1 [GSK1398470],21%,0%,23%,4%,0%,2%,9%,0%,0%,10%
Cn1cncc1C(=O)NC1CCN(c2ccnc(Nc3ccc(F)cc3)n2)C1 (stereo not shown) [GSK1379717],10%,11%,0%,6%,5%,0%,0%,0%,0%,0%
Cc1c(Cn2c3ccccc3n3c(=O)cc(N4CCOCC4)nc23)cccc1C(F)(F)F [GSK2306394],14%,21%,12%,18%,9%,3%,1%,98.4%,52%,0%
CNC(=O)c1ccc(C)c(-n2c(C)cc(OCc3ccc(F)cc3F)c(Br)c2=O)c1,0%,8%,5%,0%,0%,0%,0%,0%,0%,0%
Fc1ccc(-c2nc3n(c2-c2ccncc2)CCS3)cc1 [GI98581],11%,16%,0%,0%,92.7%,0%,91.9%,0%,0%,81%

Structure (SMILES),%Inh (PFTAIRE2),%Inh (PFTK1),%Inh (PHKG1),%Inh (PHKG2),%Inh (PIK3C2B),%Inh (PIK3C2G),%Inh (PIK3CA),%Inh (PIK3CB),%Inh (PIK3CD),%Inh (PIK3CG)
COc1cccc(NC(=O)Nc2ccc(C)c(-c3ccc(C(=O)Nc4ccncc4)cc3)c2)c1 [GSK1398474],27%,0%,0%,17%,100%,0%,99.9%,0%,0%,99.9%
Fc1ccc(-c2nn3cccc(F)c3c2-c2ccncc2)cc1 [GW475620],0%,20%,0%,0%,0%,15%,0%,0%,25%,0%
Nc1nccc(-c2c(-c3ccc(F)cc3)ncn2C2CCN(Cc3ccccc3)CC2)n1 [SB-219980],5%,0%,1%,0%,17%,52%,0%,4%,35%,7%
O=c1cc(N2CCOCC2)nc2n(Cc3cccc(Cl)c3Cl)c3ccccc3n12 [GSK2299009],29%,19%,7%,3%,0%,0%,7%,97.5%,3%,1%
COC(=O)c1cccc(NC(=O)NC2CCN(c3ccnc(Nc4ccc(F)cc4)n3)C2)c1 (stereo not shown) [GSK1379725],5%,16%,0%,0%,0%,0%,0%,0%,0%,0%
CNc1nc(-c2ccc3c(N)n[nH]c3c2)cc(N2C[C@@H](C(=O)Nc3ccccc3)CC[C@H]2C)n1 [GSK2298859],3%,17%,0%,15%,0%,0%,0%,0%,0%,0%
COc1cccc(CNC(=O)NC2CCN(c3ccnc(Nc4ccc(F)cc4)n3)C2)c1 (stereo not shown) [GSK1379723],7%,0%,0%,26%,0%,0%,0%,0%,2%,0%
FC(F)(F)c1ccccc1-c1cc(-c2c[nH]nc2-c2ccccn2)ccn1 [GW679396],10%,14%,3%,4%,0%,0%,0%,18%,0%,3%
CS(=O)(=O)CCNCc1nc(-c2ccc3ncnc(Nc4ccc(OCc5ccccc5)c(Cl)c4)c3c2)cs1.Cl [GW582764],7%,3%,0%,0%,0%,0%,0%,0%,0%,0%
COc1ccc(Nc2nccc(N3CCC(NC(=O)C(C)c4ccc(Cl)cc4)CC3)n2)cc1 (stereo not shown) [GSK1379812],8%,5%,0%,16%,15%,0%,21%,22%,0%,12%
Cc1ccc(NC(=O)c2ccc(Cl)cc2)cc1-c1ccc(C(=O)Nc2ccncc2)cc1 [GSK1398467],0%,0%,0%,16%,0%,0%,0%,0%,0%,0%
Cc1cnc(N)c(/C=C/c2cncc(C(=O)NCCc3ccc(Cl)cc3Cl)c2)c1.Cl [GSK190937],0%,9%,0%,19%,0%,2%,0%,1%,0%,4%
COc1ccc(Nc2nccc(N3CCC(NC(=O)c4cc5ccccc5s4)C3)n2)cc1 (stereo not shown) [GSK1379738],16%,4%,0%,0%,0%,0%,0%,0%,0%,0%
Cc1nccc(-c2c(-c3ccc(F)cc3)ncn2CCCN2CCOCC2)n1.Cl [SB-282975],24%,2%,33%,89%,0%,22%,0%,20%,49%,0%
CS(=O)(=O)CCNCc1nc(-c2ccc3ncnc(Nc4ccc5c(cnn5Cc5ccccc5)c4)c3c2)cs1.Cl.Cl [GW569716],0%,6%,0%,0%,53%,0%,0%,0%,1%,0%
O=C1NC(=O)C(c2ccc(Cl)cc2)=C1Nc1cccc(Cl)c1 [SB-317651],0%,1%,0%,0%,13%,0%,9%,96.7%,0%,38%
CC(=O)c1cccc(NC(=O)NC2CCN(c3ccnc(Nc4ccc(F)cc4)n3)C2)c1 (stereo not shown) [GSK1379710],26%,14%,0%,1%,0%,0%,0%,0%,24%,7%
